Source: PubChem BioAssay
Activity calls are given as the source filed them. Rule as the data show it: active = fold change permeability below about 0.7 or above about 1.3; inactive = in between.

assay: compounds altering in vitro BBB leakiness – cell-based, FITC-avidin fluorescence, HTS, primary screen (AID 1963498); conditions: brain endothelial barrier, actives lie on both sides; also: test concentration not given here

Row | SMILES | fold change permeability
1 | COC1=C(OC)C(=O)c2ccccc2C1=O | 1.4 (active)
2 | Cc1nc(Nc2cnn(C3CCNCC3)c2)nc2c1N(C)C(=O)c1cc3ccccc3cc1N2C | 1 (inactive)
3 | CCCn1c(=O)c2c(ncn2C)n(CCC)c1=O | 1 (inactive)
4 | CCCCn1c(-c2ccccc2)nc(-c2ccccc2)c1CN(Cc1ccc2c(c1)OCO2)Cc1ccc2c(c1)OCO2 | 1.3 (active)
5 | O=CN(O)CCCP(=O)(O)O | 2.2 (active)
6 | COc1cc2ncnc(-n3nc(-c4ccccn4)nc3N)c2cc1OC | 2 (active)
7 | Nc1ccc(CCNc2ncnc3c2ncn3C2OC(CO)C(O)C2O)cc1 (stereo not given) | 1 (inactive)
8 | Cc1cccc(Nc2ccccc2C(=O)O)c1 | 0.9 (inactive)
9 | CC(C)=CCc1cc2c(cc1O)oc(=O)c1c3ccc(O)cc3oc21 | 1.4 (active)
10 | CN1CCN(C2=Nc3cc(Cl)ccc3Nc3ccccc32)CC1 | 1.2 (inactive)
11 | CCCCCCNC(=O)n1cc(F)c(=O)[nH]c1=O | 0.9 (inactive)
12 | C=C[C@@]1(C)CC(=O)[C@]2(O)[C@@]3(C)[C@@H](O)CCC(C)(C)[C@@H]3[C@H](O)[C@H](OC(C)=O)[C@@]2(C)O1 | 0.8 (inactive)
13 | CN=c1nc(-c2ccccc2)n(-c2ccccc2)s1 | 2.1 (active)
14 | CN(C)CCC(c1ccccc1)c1ccccn1 (stereo not given) | 1 (inactive)
15 | COc1cccc(OC)c1-c1cc(C(=O)NC2(C(=O)O)C3CC4CC(C3)CC2C4)nn1-c1ccc(C(=O)N(C)CCCN(C)C)cc1C(C)C (stereo not given) | 0.9 (inactive)
16 | CN(C)CCCN1c2ccccc2CCc2ccc(Cl)cc21 | 1.1 (inactive)
17 | COCCOC(=O)C1=C(C)NC(C)=C(C(=O)OC/C=C/c2ccccc2)C1c1cccc([N+](=O)[O-])c1 (stereo not given) | 1.2 (inactive)
18 | COC(=O)C1=CO[C@@H](O)[C@@H]2C(CO)=CC[C@H]12 | 1.1 (active)
19 | COCCOC(=O)C1=C(C)NC(C)=C(C(=O)OC(C)C)C1c1cccc([N+](=O)[O-])c1 (stereo not given) | 0.7 (active)
20 | CN1CCN(C2=Nc3ccccc3Oc3ccc(Cl)cc32)CC1 | 1.3 (active)

Row | SMILES | fold change permeability
21 | Cc1cc2c(s1)Nc1ccccc1N=C2N1CCN(C)CC1 | 0.7 (active)
22 | Brc1c(Br)c(Br)c2[nH]cnc2c1Br | 1.2 (inactive)
23 | Cc1cccc(C#Cc2ccccc2)n1 | 0.9 (inactive)
24 | O=C(O)CCCCCCCC(=O)O | 1.2 (inactive)
25 | Cn1cc(C(=O)OCC2CCN(CCNS(C)(=O)=O)CC2)c2ccccc21 | 1 (inactive)
26 | C#CCN(C)Cc1ccccc1 | 0.6 (active)
27 | c1ccc(-c2ccccn2)nc1 | 1 (inactive)
28 | N=C(N)SCCN | 1.1 (inactive)
29 | CCOC(=O)C1=C[C@@H](OC(CC)CC)[C@H](NC(C)=O)[C@@H](N)C1 | 0.8 (inactive)
30 | NC(N)=NC(N)=Nc1ccccc1 | 0.9 (inactive)
31 | N=c1nc(N2CCCCC2)cc(N)n1O | 0.9 (inactive)
32 | CCOC(=O)C1=C[C@]2(CC)CCCN3CCc4c(n1c1ccccc41)[C@@H]32 | 1.8 (active)
33 | O=C1OC(=O)C2C3CCC(O3)C12 (stereo not given) | 0.9 (inactive)
34 | CCN(Cc1ccncc1)C(=O)C(CO)c1ccccc1 (stereo not given) | 1.6 (active)
35 | O=c1onc2cnc3ccccc3n12 | 1.1 (inactive)
36 | C[C@H](NC(=O)CNC(=O)c1cccc(Cl)c1)c1ccccc1 | 1.1 (inactive)
37 | COc1ccccc1OCC(O)CN1CCN(CC(=O)Nc2c(C)cccc2C)CC1 (stereo not given) | 0.8 (inactive)
38 | O=C(O)c1ccccc1Nc1ccccc1 | 1 (inactive)
39 | CCN(CC)CCNC(=O)c1cc(Cl)c(N)cc1OC | 0.9 (inactive)
40 | CCN(CC)CCNC(=O)c1ccc(NC(C)=O)cc1 | 1.1 (inactive)
